The record followed here is PubChem BioAssay (NCI).

Compounds without any hit were thinned out: in the full panel of roughly 83,000, 20% have a hit.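 Values shown are percent growth following 48 h exposure of cells in 96-well plates to a single concentration of compound; below 10 was considered active.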 Values without a mark were called inactive. Active and inactive are the calls of the source.

This assay relates to SW-620 colon. Briefly: NCI-60 one-dose screen, 48 h (100 = growth as untreated, 0 = no growth, -100 = all killed). The settings on record: 10 µM unless noted. How it is done:
Growth inhibition of the SW-620 human tumor cell line is measured as a screen for anti-cancer activity. Cells are grown in 96 well plates and exposed to the test compound for 48 hours. Compounds are tested at a single concentration, which is 10^-5 M for most compounds. The reported endpoint is percent growth (GI% or GIPRCNT), where numbers from 0 - 100% represent growth inhibition, and numbers from -100% - 0 represent cell death. For example, a value of 40 represents 60% growth inhibition. A value of 0 means no net growth occurred over the course of the experiment. A value of -40 indicates 40% of cells at the beginning of the experiment died by the end of the experiment. A value of -100 means all cells are dead at the end of the experiment.
NCI-60 Human Tumor Cell Lines Screen was performed using the standard one-dose NCI protocol, which is described in more detail at https://dtp.cancer.gov/discovery_development/nci-60/default.htm.
Compounds with GIPRCNT values below 10 were considered active. Activity score was based on GIPRCNT using the following formula: […]
Score is 0 for GIPRCNT values of 100 or above, 50 for GIPRCNT values of 0, and 100 for GIPRCNT values of -100.
`CCN(CC)CCNCC(=O)Oc1ccc(/C=C/C(=O)CC(=O)/C=C/c2ccc(OC(=O)CNCCN(CC)CC)c(OC)c2)cc1OC`: the growth was -26.5% (active).
The value for `COc1ccc2c(c1)[n+](=O)c(C(=O)/C=C/c1cc(OC)c(OC)c(OC)c1)c(C)n2[O-]` was 72.4%.
Turning to `COc1ccc(-c2c3c(N)nc(-c4ccncc4)nc3nc3c2c(C)nn3-c2ccccc2)cc1`, the growth was 34.4%.
In the case of `CCN(CC)CCOCC[C@H]1CC[C@H]2[C@@H]3[C@H](C)Cc4cc(OS(N)(=O)=O)ccc4[C@H]3CC[C@]12C` it was -77.5% (active); in that of `CCCCc1ccc(C(N)=O)nc1`, -90% (active); in that of `C/C(=C\CCc1ccsc1)CC/C=C(\C)CCCN1CCSCC1`, 92%.
The value for `C/C=C(/C(=C/C)c1ccc(O)cc1)c1ccc(O)cc1` was 25.6%; that for `CNNc1ncnc2c1cnn2-c1ccc(S(N)(=O)=O)cc1` was 98.6%; that for `[N-]=[N+]=NCc1cccc(/C(O)=C/C(=O)C(=O)O)c1` was 94.9%.
The value for `CC(=O)N1N=C(c2ccc(Nc3nc(NCCO)nc(NCCO)n3)cc2)CC1c1ccc(Cl)cc1` (stereo not given) was 107%; that for `Nc1c(C(=O)Nc2cccc(Cl)c2)sc2nc3c(cc12)C(O)CCC3` (stereo not given) was 43.9%.
For the compound `COc1ccc(C2CC(c3ccc4c(c3)OCO4)=NN2C=O)cc1` (stereo not given), the growth is 104%.
The value for `CCN(CC)c1ccc(/C=C/C(=O)c2cccc(NS(C)(=O)=O)c2)cc1` was 22.1%.
In the case of `C[C@]12CC[C@H](O)CC1=CC[C@@H]1[C@@H]2CC[C@]2(C)C(c3cccnc3)=CC[C@@H]12`, the growth is 72.7%.
In the case of `Cc1cn(C(C=O)OC(C=O)CO)c(=O)[nH]c1=O` (stereo not given) it was 105%; in that of `COc1ccc(/C=C/C(=O)c2cccc(NS(C)(=O)=O)c2)cc1`, 50.5%.
In the case of `COc1ccc2c(c1)sc1nc(-c3ccc(Br)cc3)cn12` it was 101%; in that of `COC(=O)C1=CCC(n2cnc3c(N)ncnc32)O1` (stereo not given), 106%.
The value for `COc1c(O)cc2c(c1CC=C(C)C)OC(=O)c1c(cc(O)c(CC=C(C)C)c1O)O2` was 27.3%; that for `O=C(NN1C(=O)c2cc(C(=O)O)c(C(=O)O)cc2C1=O)c1ccncc1` was 101%; that for `Clc1ccc2nc(CI)c(CI)nc2c1` was 25.1%.
In the case of `COc1ccc2c(c1)CC[C@@H]1[C@@H]2CC[C@]2(C)[C@@H](O)C(=O)C[C@@H]12`, the growth is 105%.
`NC(=O)NS(=O)(=O)c1ccc(N2N=C(C(F)(F)F)CC2c2cc(C(F)(F)F)cc(C(F)(F)F)c2)cc1` (stereo not given): the growth is 82.6%.
The value for `N#Cc1c(-c2ccc(F)cc2)n2c(nc1=O)SC(=O)C2=O` was 103%; that for `Cc1cc(-c2ccccc2)cc(C)n1` was 109%; that for `COc1ccc2[nH]c(=O)c(CNc3ccc(Nc4nccc(-c5ccc(Cl)cc5)n4)cc3)cc2c1` was 105%.
The value for `COc1cc2c(cc1OC)C(=O)/C(=C/c1cccc(OCC(=O)c3ccccc3)c1)C2` was 74.6%; that for `CN1CCN(CCCCCN=c2cc3c(=O)n(CCCCCN4CCN(C)CC4)c(=O)c4c(NCCCCCN5CCN(C)CC5)cc5c(O)n(CCCCCN6CCN(C)CC6)c(=O)c2c5c4-3)CC1` was 21.9%.
The value for `CC(C)Cn1cnc2c(NCn3nc(-c4cc(Cl)cc(Cl)c4Cl)n(/N=C/c4ccc(Cl)cc4)c3=S)nc3ccccc3c21` was 98.5%.
For `CC(=O)Nc1cc2c3c(cccc3c1)-c1ccccc1-2`, the growth is 99.7%.
As to `Cc1cc2c(cc1C)[n+](Cc1ccc3ccccc3c1)cn2Cc1ccc2ccccc2c1`, the growth is -84.1% (active).
The value for `COc1cccc(CCN2C(=O)CCC3=C2CCC3=O)c1` was 119%; that for `Cc1ccc(/C=C/C(=O)c2ccc(F)cc2)s1` was 30.4%.
The value for `COc1ccc2c(c1)c(CC(=O)[Se]C)c(C)n2C(=O)c1ccc(Cl)cc1` was 29.9%.
`COc1ccc(-c2nc3sc4c(c3c(=O)[nH]2)CCCCCC4)cc1`: the growth is 29%.
Regarding `COc1cccc(/C=C2\Cc3ccccc3C2=O)c1`, the growth is 104%.
The value for `COc1cc(/C=C\C(C)=N\Nc2ccccc2)ccc1O` was 106%; that for `C/C(=C\CCc1ccoc1)CC/C=C(\C)CCCNc1ccc(F)cc1` was 90.6%; that for `NC(=O)c1cc(Cl)ccc1NC(=O)c1ccccc1-c1ccccc1` was 27.4%.
Turning to `COc1cnc2c(c1)C(=O)c1c-2n(CCCN2CCNCC2)c(=O)c2cc(F)ccc12`, the growth was -53.7% (active).
